Measurements: PubChem BioAssay (NCI)
This is part of a sample that, as a whole, favours compounds with a hit. Of some 83,000 tested, about 20% had one in any assay.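 Growth was measured after 48 h exposure to one concentration of compound in 96-well plates. Values under 10 count as active.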 Calls of active or inactive are those of the source.

Assays:
Assay in all cases: NCI-60 one-dose screen, 48 h (100 = growth as untreated, 0 = no growth, -100 = all killed)
Conditions in all cases: 10 µM unless noted
DU-145 prostate = tested on: DU-145 prostate
K-562 leukemia = tested on: K-562 leukemia
MALME-3M melanoma = tested on: MALME-3M melanoma
MDA-MB-231 breast = tested on: MDA-MB-231 breast
RXF 393 renal = tested on: RXF 393 renal
SF-268 CNS = tested on: SF-268 CNS
SF-295 CNS = tested on: SF-295 CNS
SF-539 CNS = tested on: SF-539 CNS
UACC-257 melanoma = tested on: UACC-257 melanoma
M14 melanoma = tested on: M14 melanoma
HCT-15 colon = tested on: HCT-15 colon
HT29 colon = tested on: HT29 colon
SNB-75 CNS = tested on: SNB-75 CNS
SNB-19 CNS = tested on: SNB-19 CNS
U251 CNS = tested on: U251 CNS
PC-3 prostate = tested on: PC-3 prostate
SK-MEL-5 melanoma = tested on: SK-MEL-5 melanoma
UACC-62 melanoma = tested on: UACC-62 melanoma
LOX IMVI melanoma = tested on: LOX IMVI melanoma

Measured: growth

C=C1C(=O)O[C@H]2[C@H]1CC/C(COC(=O)Nc1nc3ccccc3[nH]1)=C\CC[C@@]1(C)O[C@@H]21
inactive: DU-145 prostate 36.3% | K-562 leukemia 13.5% | MALME-3M melanoma 48.6% | MDA-MB-231 breast 66.1% | RXF 393 renal 30.6% | SF-268 CNS 94.3% | SF-295 CNS 107% | SF-539 CNS 61.1% | UACC-257 melanoma 76.2% | M14 melanoma 46.4% | HCT-15 colon 25.3% | HT29 colon 42.2% | SNB-75 CNS 75.7% | SNB-19 CNS 91.1% | U251 CNS 90.2% | PC-3 prostate 67.5% | SK-MEL-5 melanoma 83.7% | UACC-62 melanoma 53.9% | LOX IMVI melanoma 69.6%

COc1cc(/C=C/C(=O)/C=C/c2cc3ccc(Cl)cc3[nH]c2=O)ccc1O
active: HT29 colon 5.63%
inactive: DU-145 prostate 45.9% | K-562 leukemia 23.2% | MALME-3M melanoma 101% | MDA-MB-231 breast 45.9% | RXF 393 renal 70.9% | SF-268 CNS 72.2% | SF-295 CNS 79.7% | SF-539 CNS 105% | UACC-257 melanoma 90.8% | M14 melanoma 54.1% | HCT-15 colon 52.4% | SNB-75 CNS 74.4% | SNB-19 CNS 76.5% | U251 CNS 19.6% | PC-3 prostate 56.2% | SK-MEL-5 melanoma 60.8% | UACC-62 melanoma 53.1% | LOX IMVI melanoma 19.8%

O=c1[nH]c2ccccc2cc1-c1nc2ccncc2[nH]1
inactive: DU-145 prostate 78.8% | K-562 leukemia 79.1% | MALME-3M melanoma 113% | MDA-MB-231 breast 98.3% | RXF 393 renal 72.5% | SF-268 CNS 96.6% | SF-295 CNS 78.1% | SF-539 CNS 79.1% | UACC-257 melanoma 111% | M14 melanoma 87.3% | HCT-15 colon 85.9% | HT29 colon 84.5% | SNB-75 CNS 58.3% | SNB-19 CNS 82.5% | U251 CNS 83.7% | PC-3 prostate 74% | SK-MEL-5 melanoma 86.7% | UACC-62 melanoma 80.3% | LOX IMVI melanoma 82.1%

O=C1C(=O)c2c(nc3ccc(Br)cn23)-c2ccccc21
active: DU-145 prostate -100% | K-562 leukemia -59.8% | MALME-3M melanoma -97.9% | MDA-MB-231 breast -20.1% | RXF 393 renal -94.1% | SF-268 CNS -71.7% | SF-295 CNS -100% | SF-539 CNS -99.1% | UACC-257 melanoma -99% | M14 melanoma -92.9% | HCT-15 colon -75.7% | HT29 colon -29.1% | SNB-75 CNS -95.3% | SNB-19 CNS -86.4% | U251 CNS -100% | PC-3 prostate -63.4% | SK-MEL-5 melanoma -97.6% | UACC-62 melanoma -87.6% | LOX IMVI melanoma -76.6%

CCN1CCN(Cc2ccc(NC(=O)c3cccc(C#Cc4cccc5[nH]nc(N)c45)c3)cc2C(F)(F)F)CC1
active: DU-145 prostate -70% | K-562 leukemia -43.8% | MALME-3M melanoma -71.4% | MDA-MB-231 breast -85% | RXF 393 renal -92% | SF-268 CNS -41.5% | SF-295 CNS -88.4% | SF-539 CNS -98% | UACC-257 melanoma -75.7% | M14 melanoma -83.5% | HCT-15 colon -70.7% | HT29 colon -83% | SNB-75 CNS -60.8% | SNB-19 CNS -83.6% | U251 CNS -95.6% | PC-3 prostate -80.3% | SK-MEL-5 melanoma -97.2% | UACC-62 melanoma -77.1% | LOX IMVI melanoma -100%

CCc1c(C(=O)N[C@@H](C(=O)OCc2ccccc2)C(C)O)[nH]c2ccc(Cl)cc12 (some centres not stated)
inactive: DU-145 prostate 86.5% | K-562 leukemia 104% | MALME-3M melanoma 69.7% | MDA-MB-231 breast 61.3% | RXF 393 renal 83.8% | SF-268 CNS 84.3% | SF-295 CNS 52.1% | SF-539 CNS 71.4% | UACC-257 melanoma 109% | M14 melanoma 88.3% | HCT-15 colon 79.3% | HT29 colon 72.8% | SNB-75 CNS 19.9% | SNB-19 CNS 83.6% | U251 CNS 36.3% | PC-3 prostate 82.1% | SK-MEL-5 melanoma 84.1% | UACC-62 melanoma 91.4% | LOX IMVI melanoma 81.1%

COc1cc(/C=C/C(=O)c2ccc(NC(=O)CSc3nnc(-c4cc(OC)c(OC)c(OC)c4)n3-c3ccccc3)cc2)cc(OC)c1OC
inactive: DU-145 prostate 26.5% | MALME-3M melanoma 67.7% | MDA-MB-231 breast 42.7% | SF-268 CNS 34.3% | SF-295 CNS 17.7% | SF-539 CNS 18.6% | UACC-257 melanoma 45.8% | SNB-75 CNS 45.4% | SNB-19 CNS 35.8% | PC-3 prostate 28% | SK-MEL-5 melanoma 17.6% | UACC-62 melanoma 20.8%
active: K-562 leukemia 6.66% | RXF 393 renal -55.4% | M14 melanoma -9.25% | HCT-15 colon -37.6% | HT29 colon 1.25% | U251 CNS -8.68% | LOX IMVI melanoma -52.3%

C#CCN1C(=O)c2ccccc2N(CC#C)C12CCN(Cc1cn(CC(=O)Nc3ccccc3C(N)=O)nn1)CC2
inactive: DU-145 prostate 98.7% | K-562 leukemia 92.4% | MALME-3M melanoma 102% | MDA-MB-231 breast 89.9% | RXF 393 renal 90.5% | SF-268 CNS 91.7% | SF-295 CNS 85.5% | SF-539 CNS 91.5% | UACC-257 melanoma 103% | M14 melanoma 89.3% | HCT-15 colon 86.8% | HT29 colon 85.1% | SNB-75 CNS 78.3% | SNB-19 CNS 90.5% | U251 CNS 97.2% | PC-3 prostate 83.7% | SK-MEL-5 melanoma 76.9% | UACC-62 melanoma 74.3% | LOX IMVI melanoma 87%
